# From the supplement of paper PMC4466140
# Molecular target: AgAbp1
# Experiment: SPOT peptide array binding signal intensity (averaged, normalized) (arbitrary units (background-subtracted, floor 0; scale differs between SH3 domains)); higher = stronger binding of the SH3 domain to the peptide
# Method in brief: (§1)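 Spot intensities were captured after detection with anti-GST antibody, an HRP-linked anti-mouse secondary and luminol, and quantified with Genespotter. The probes were GST-fused SH3 domains from four yeast species, produced in E. coli BL21(DE3), purified on glutathione Sepharose and incubated at 10 μg/ml overnight at 4°C on cellulose-bound synthetic 15-mer peptides with cysteines replaced by serines. Binding signal is the normalized, background-subtracted spot intensity averaged over replicates, and its arbitrary units differ between domains.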
row,Binder,SPOT peptide array binding signal intensity
1,FTLPPPPPPPGLDEL,≤ 0

# Molecular target: AgBbc1
# Experiment: as above
# Method in brief: as §1
row,Binder,SPOT peptide array binding signal intensity
1,FTLPPPPPPPGLDEL,≤ 0

# Molecular target: AgBem1-D1
# Experiment: as above
# Method in brief: as §1
row,Binder,SPOT peptide array binding signal intensity
1,FTLPPPPPPPGLDEL,≤ 0

# Molecular target: AgBzz1-D1
# Experiment: as above
# Method in brief: as §1
row,Binder,SPOT peptide array binding signal intensity
1,FTLPPPPPPPGLDEL,≤ 0

# Molecular target: AgBzz1-D2
# Experiment: as above
# Method in brief: as §1
row,Binder,SPOT peptide array binding signal intensity
1,FTLPPPPPPPGLDEL,3

# Molecular target: AgCyk3
# Experiment: as above
# Method in brief: as §1
row,Binder,SPOT peptide array binding signal intensity
1,FTLPPPPPPPGLDEL,≤ 0

# Molecular target: AgFus1
# Experiment: as above
# Method in brief: as §1
row,Binder,SPOT peptide array binding signal intensity
1,FTLPPPPPPPGLDEL,≤ 0

# Molecular target: AgHof1
# Experiment: as above
# Method in brief: as §1
row,Binder,SPOT peptide array binding signal intensity
1,FTLPPPPPPPGLDEL,85.8

# Molecular target: AgHse1
# Experiment: as above
# Method in brief: as §1
row,Binder,SPOT peptide array binding signal intensity
1,FTLPPPPPPPGLDEL,≤ 0

# Molecular target: AgLsb1
# Experiment: as above
# Method in brief: as §1
row,Binder,SPOT peptide array binding signal intensity
1,FTLPPPPPPPGLDEL,≤ 0

# Molecular target: AgLsb4
# Experiment: as above
# Method in brief: as §1
row,Binder,SPOT peptide array binding signal intensity
1,FTLPPPPPPPGLDEL,≤ 0

# Molecular target: AgMyo5
# Experiment: as above
# Method in brief: as §1
row,Binder,SPOT peptide array binding signal intensity
1,FTLPPPPPPPGLDEL,1170

# Molecular target: AgNbp2
# Experiment: as above
# Method in brief: as §1
row,Binder,SPOT peptide array binding signal intensity
1,FTLPPPPPPPGLDEL,≤ 0

# Molecular target: AgRvs167
# Experiment: as above
# Method in brief: as §1
row,Binder,SPOT peptide array binding signal intensity
1,FTLPPPPPPPGLDEL,0.833

# Molecular target: AgSho1
# Experiment: as above
# Method in brief: as §1
row,Binder,SPOT peptide array binding signal intensity
1,FTLPPPPPPPGLDEL,≤ 0

# Molecular target: AgSla1-D1-D2
# Experiment: as above
# Method in brief: as §1
row,Binder,SPOT peptide array binding signal intensity
1,FTLPPPPPPPGLDEL,4

# Molecular target: AgSla1-D3
# Experiment: as above
# Method in brief: as §1
row,Binder,SPOT peptide array binding signal intensity
1,FTLPPPPPPPGLDEL,≤ 0

# Molecular target: CaAbp1-D1
# Experiment: as above
# Method in brief: as §1
row,Binder,SPOT peptide array binding signal intensity
1,FTLPPPPPPPGLDEL,≤ 0

# Molecular target: CaAbp1-D2
# Experiment: as above
# Method in brief: as §1
row,Binder,SPOT peptide array binding signal intensity
1,FTLPPPPPPPGLDEL,≤ 0

# Molecular target: CaBbc1
# Experiment: as above
# Method in brief: as §1
row,Binder,SPOT peptide array binding signal intensity
1,FTLPPPPPPPGLDEL,≤ 0

# Molecular target: CaBem1-D1
# Experiment: as above
# Method in brief: as §1
row,Binder,SPOT peptide array binding signal intensity
1,FTLPPPPPPPGLDEL,≤ 0

# Molecular target: CaBzz1-D1
# Experiment: as above
# Method in brief: as §1
row,Binder,SPOT peptide array binding signal intensity
1,FTLPPPPPPPGLDEL,491

# Molecular target: CaBzz1-D2
# Experiment: as above
# Method in brief: as §1
row,Binder,SPOT peptide array binding signal intensity
1,FTLPPPPPPPGLDEL,23

# Molecular target: CaCyk3
# Experiment: as above
# Method in brief: as §1
row,Binder,SPOT peptide array binding signal intensity
1,FTLPPPPPPPGLDEL,≤ 0

# Molecular target: CaFus1
# Experiment: as above
# Method in brief: as §1
row,Binder,SPOT peptide array binding signal intensity
1,FTLPPPPPPPGLDEL,≤ 0

# Molecular target: CaHof1
# Experiment: as above
# Method in brief: as §1
row,Binder,SPOT peptide array binding signal intensity
1,FTLPPPPPPPGLDEL,0.5

# Molecular target: CaHse1
# Experiment: as above
# Method in brief: as §1
row,Binder,SPOT peptide array binding signal intensity
1,FTLPPPPPPPGLDEL,≤ 0

# Molecular target: CaLsb1
# Experiment: as above
# Method in brief: as §1
row,Binder,SPOT peptide array binding signal intensity
1,FTLPPPPPPPGLDEL,≤ 0

# Molecular target: CaLsb4
# Experiment: as above
# Method in brief: as §1
row,Binder,SPOT peptide array binding signal intensity
1,FTLPPPPPPPGLDEL,≤ 0

# Molecular target: CaMyo5
# Experiment: as above
# Method in brief: as §1
row,Binder,SPOT peptide array binding signal intensity
1,FTLPPPPPPPGLDEL,33.8

# Molecular target: CaNbp2
# Experiment: as above
# Method in brief: as §1
row,Binder,SPOT peptide array binding signal intensity
1,FTLPPPPPPPGLDEL,≤ 0

# Molecular target: CaRvs167
# Experiment: as above
# Method in brief: as §1
row,Binder,SPOT peptide array binding signal intensity
1,FTLPPPPPPPGLDEL,≤ 0

# Molecular target: CaRvs167-3
# Experiment: as above
# Method in brief: as §1
row,Binder,SPOT peptide array binding signal intensity
1,FTLPPPPPPPGLDEL,≤ 0

# Molecular target: CaSho1
# Experiment: as above
# Method in brief: as §1
row,Binder,SPOT peptide array binding signal intensity
1,FTLPPPPPPPGLDEL,≤ 0

# Molecular target: CaSla1-D1-D2
# Experiment: as above
# Method in brief: as §1
row,Binder,SPOT peptide array binding signal intensity
1,FTLPPPPPPPGLDEL,7

# Molecular target: CaSla1-D3
# Experiment: as above
# Method in brief: as §1
row,Binder,SPOT peptide array binding signal intensity
1,FTLPPPPPPPGLDEL,≤ 0

# Molecular target: ScAbp1
# Experiment: as above
# Method in brief: as §1
row,Binder,SPOT peptide array binding signal intensity
1,FTLPPPPPPPGLDEL,≤ 0

# Molecular target: ScBbc1
# Experiment: as above
# Method in brief: as §1
row,Binder,SPOT peptide array binding signal intensity
1,FTLPPPPPPPGLDEL,2

# Molecular target: ScBem1-D1
# Experiment: as above
# Method in brief: as §1
row,Binder,SPOT peptide array binding signal intensity
1,FTLPPPPPPPGLDEL,≤ 0

# Molecular target: ScBzz1-D1
# Experiment: as above
# Method in brief: as §1
row,Binder,SPOT peptide array binding signal intensity
1,FTLPPPPPPPGLDEL,12

# Molecular target: ScBzz1-D2
# Experiment: as above
# Method in brief: as §1
row,Binder,SPOT peptide array binding signal intensity
1,FTLPPPPPPPGLDEL,0.5

# Molecular target: ScCyk3
# Experiment: as above
# Method in brief: as §1
row,Binder,SPOT peptide array binding signal intensity
1,FTLPPPPPPPGLDEL,≤ 0

# Molecular target: ScFus1
# Experiment: as above
# Method in brief: as §1
row,Binder,SPOT peptide array binding signal intensity
1,FTLPPPPPPPGLDEL,≤ 0

# Molecular target: ScHof1
# Experiment: as above
# Method in brief: as §1
row,Binder,SPOT peptide array binding signal intensity
1,FTLPPPPPPPGLDEL,204

# Molecular target: ScHse1
# Experiment: as above
# Method in brief: as §1
row,Binder,SPOT peptide array binding signal intensity
1,FTLPPPPPPPGLDEL,≤ 0

# Molecular target: ScLsb1
# Experiment: as above
# Method in brief: as §1
row,Binder,SPOT peptide array binding signal intensity
1,FTLPPPPPPPGLDEL,0.25

# Molecular target: ScLsb2
# Experiment: as above
# Method in brief: as §1
row,Binder,SPOT peptide array binding signal intensity
1,FTLPPPPPPPGLDEL,≤ 0

# Molecular target: ScLsb3
# Experiment: as above
# Method in brief: as §1
row,Binder,SPOT peptide array binding signal intensity
1,FTLPPPPPPPGLDEL,≤ 0

# Molecular target: ScLsb4
# Experiment: as above
# Method in brief: as §1
row,Binder,SPOT peptide array binding signal intensity
1,FTLPPPPPPPGLDEL,≤ 0

# Molecular target: ScMyo3
# Experiment: as above
# Method in brief: as §1
row,Binder,SPOT peptide array binding signal intensity
1,FTLPPPPPPPGLDEL,1360

# Molecular target: ScMyo5
# Experiment: as above
# Method in brief: as §1
row,Binder,SPOT peptide array binding signal intensity
1,FTLPPPPPPPGLDEL,1880

# Molecular target: ScNbp2
# Experiment: as above
# Method in brief: as §1
row,Binder,SPOT peptide array binding signal intensity
1,FTLPPPPPPPGLDEL,1

# Molecular target: ScPex13
# Experiment: as above
# Method in brief: as §1
row,Binder,SPOT peptide array binding signal intensity
1,FTLPPPPPPPGLDEL,1

# Molecular target: ScRvs167
# Experiment: as above
# Method in brief: as §1
row,Binder,SPOT peptide array binding signal intensity
1,FTLPPPPPPPGLDEL,≤ 0

# Molecular target: ScSho1
# Experiment: as above
# Method in brief: as §1
row,Binder,SPOT peptide array binding signal intensity
1,FTLPPPPPPPGLDEL,≤ 0

# Molecular target: ScSla1-D1-D2
# Experiment: as above
# Method in brief: as §1
row,Binder,SPOT peptide array binding signal intensity
1,FTLPPPPPPPGLDEL,4.5

# Molecular target: ScSla1-D3
# Experiment: as above
# Method in brief: as §1
row,Binder,SPOT peptide array binding signal intensity
1,FTLPPPPPPPGLDEL,1.5

# Molecular target: SpAbp1-D1
# Experiment: as above
# Method in brief: as §1
row,Binder,SPOT peptide array binding signal intensity
1,FTLPPPPPPPGLDEL,≤ 0

# Molecular target: SpBbc1
# Experiment: as above
# Method in brief: as §1
row,Binder,SPOT peptide array binding signal intensity
1,FTLPPPPPPPGLDEL,≤ 0

# Molecular target: SpBzz1-D1
# Experiment: as above
# Method in brief: as §1
row,Binder,SPOT peptide array binding signal intensity
1,FTLPPPPPPPGLDEL,1530

# Molecular target: SpBzz1-D2
# Experiment: as above
# Method in brief: as §1
row,Binder,SPOT peptide array binding signal intensity
1,FTLPPPPPPPGLDEL,9.25

# Molecular target: SpCyk3
# Experiment: as above
# Method in brief: as §1
row,Binder,SPOT peptide array binding signal intensity
1,FTLPPPPPPPGLDEL,≤ 0

# Molecular target: SpHof1
# Experiment: as above
# Method in brief: as §1
row,Binder,SPOT peptide array binding signal intensity
1,FTLPPPPPPPGLDEL,2.5

# Molecular target: SpHof1-2
# Experiment: as above
# Method in brief: as §1
row,Binder,SPOT peptide array binding signal intensity
1,FTLPPPPPPPGLDEL,1

# Molecular target: SpHof1-3
# Experiment: as above
# Method in brief: as §1
row,Binder,SPOT peptide array binding signal intensity
1,FTLPPPPPPPGLDEL,5.75

# Molecular target: SpHse1
# Experiment: as above
# Method in brief: as §1
row,Binder,SPOT peptide array binding signal intensity
1,FTLPPPPPPPGLDEL,≤ 0

# Molecular target: SpLsb1
# Experiment: as above
# Method in brief: as §1
row,Binder,SPOT peptide array binding signal intensity
1,FTLPPPPPPPGLDEL,≤ 0

# Molecular target: SpLsb4
# Experiment: as above
# Method in brief: as §1
row,Binder,SPOT peptide array binding signal intensity
1,FTLPPPPPPPGLDEL,≤ 0

# Molecular target: SpMyo1
# Experiment: as above
# Method in brief: as §1
row,Binder,SPOT peptide array binding signal intensity
1,FTLPPPPPPPGLDEL,1110

# Molecular target: SpNbp2
# Experiment: as above
# Method in brief: as §1
row,Binder,SPOT peptide array binding signal intensity
1,FTLPPPPPPPGLDEL,≤ 0

# Molecular target: SpPex13
# Experiment: as above
# Method in brief: as §1
row,Binder,SPOT peptide array binding signal intensity
1,FTLPPPPPPPGLDEL,≤ 0

# Molecular target: SpRvs167
# Experiment: as above
# Method in brief: as §1
row,Binder,SPOT peptide array binding signal intensity
1,FTLPPPPPPPGLDEL,16.7

# Molecular target: SpSla1-D1-D2
# Experiment: as above
# Method in brief: as §1
row,Binder,SPOT peptide array binding signal intensity
1,FTLPPPPPPPGLDEL,≤ 0

# Molecular target: SpSla1-D3
# Experiment: as above
# Method in brief: as §1
row,Binder,SPOT peptide array binding signal intensity
1,FTLPPPPPPPGLDEL,≤ 0
